Experimental data from PubChem BioAssay (NCATS).
Several values for one entry are separate records, joined by “and”; a condition that tells them apart may be missing. Equal values may be shown once. Records with an inconclusive call do not appear. Activity calls are given as the source filed them. The call rests on the fitted dose curve; in most records, active means well fitted curve in the direction sought with a large enough effect; inconclusive means small, poorly fitted or top-dose-only effect, or another doubt; inactive means no such curve, though single readings can be large; an effect the other way counts as inactive or inconclusive.

What was measured:
[1] = Viability qHTS for spleen associated tyrosine kinase inhibitor (SYKi) naive MV4-11 cells (AID 1963823); further: nearly all actives have a fitted effect of over 40% in size
How it was run: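 Seeding of 500 SYKi-naive MV4-11 cells per well onto pre-dispensed compounds preceded a 72 hr incubation at 37 C. Luminescent CellTiter-Glo signal, read after 10 min at room temperature, reflected viable cells.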

[2] = Viability qHTS for spleen associated tyrosine kinase inhibitor (SYKi) drug resistant MV4-11 cells (AID 1963824); further: nearly all actives have a fitted effect of over 35% in size
How it was run: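 SYK inhibitor-resistant MV4-11 AML cells, 500 per well, added to predispensed compounds and incubated 72 hr at 37 C, 5% CO2. Viability measured by CellTiter-Glo luminescence after 10 min at room temperature.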

[3] = Cellular viability qHTS for adrenocortical cancer (ACC) cell line SW-13 (AID 1963989); conditions: SW-13 ACC cells viability, CellTiter-Glo, 48 h; activity (max response): stronger effect = lower value; further: nearly all actives have a fitted effect of over 65% in size;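 on activity (max response): cells grown in serum-free medium with ITS supplement; on the % scale 0 is the no-effect control and ±100 the full control effect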
How it was run: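 Compound titrations (up to 46 uM final, in DMSO) were applied to SW-13 cells for 48 h at 37C/5% CO2. Reading used CellTiter-Glo after 20 min at room temperature; fitted curves yielded IC50 and efficacy.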

[4] = Cellular viability qHTS for adrenocortical cancer (ACC) cell line NCI-H295R (AID 1963990); further: nearly all actives have a fitted effect of over 60% in size
How it was run: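 Readout: CellTiter-Glo luminescence, 20 min RT. Exposure: 48 h, 37C/5% CO2. Cells: NCI-H295R, ITS-DMEM serum-free. Range: up to 46 uM. Analysis: 4PL fit, IC50 plus efficacy.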
Potency means the concentration at half of the fitted maximal effect.

C#Cc1cccc(Nc2ncnc3cc(OCCOC)c(OCCOC)cc23)c1
active: Potency [1] 3.76 µM and 1.86 µM | Potency [2] 6.68 µM and 2.31 µM | Potency [3] 4.11 µM and 8.91 µM | Potency [4] 6.51 µM

CCN(CC)CCCC(C)Nc1c2ccc(Cl)cc2nc2ccc(OC)cc12 (configuration not stated)
active: Potency [1] 4.22 µM and 2.82 µM | Potency [2] 2.09 µM and 3.99 µM | Potency [3] 28.2 µM | Potency [4] 14.1 µM

C[C@@]1(c2ncncc2F)NC(=O)c2cc(-c3cn[nH]c3)ccc21
active: Potency [1] 16.6 µM | Potency [2] 20.9 µM
inactive: activity (max response) [3] -10.1% | Potency [4]

Nc1ccc(S(=O)(=O)Nc2ccccn2)cc1
inactive: Potency [1] | Potency [2] | activity (max response) [3] 6.67% | Potency [4]

CC(C)(C)c1ccc(O)c(O)c1
active: Potency [1] 9.69 µM | Potency [2] 6.11 µM | Potency [3] 10 µM | Potency [4] 8.91 µM

Nc1ccc(S(=O)(=O)Nc2cnc3ccccc3n2)cc1
inactive: Potency [1] | Potency [2] | activity (max response) [3] 8.58% | Potency [4]

C=C1/C(=C\C=C2/CCC[C@]3(C)[C@@H]([C@H](C)CCCC(C)(C)O)CC[C@@H]23)C[C@@H](O)C[C@@H]1O
active: Potency [1] 0.0186 µM | Potency [2] 1.48 µM | Potency [3] 28.2 µM | Potency [4] 25.1 µM

Cc1[nH]c2ccc(F)cc2c1-c1nc2c3cccnc3c3ncccc3c2[nH]1
active: Potency [1] 0.231 µM | Potency [2] 0.184 µM | Potency [3] 2.24 µM | Potency [4] 3.16 µM

CNC(=O)c1cccc2cc(Oc3ccnc4cc(OCC5(N)CC5)c(OC)cc34)ccc12
active: Potency [1] 13 µM | Potency [2] 14.8 µM and 20.6 µM | Potency [3] 28.2 µM | Potency [4] 22.4 µM

CC(=O)OC[C@H]1O[C@@H](n2ncc(=O)[nH]c2=O)[C@H](OC(C)=O)[C@@H]1OC(C)=O
inactive: Potency [1] | Potency [2] | activity (max response) [3] -6.84% | Potency [4]

CO[C@H]1/C=C\C=C(\C)C(=O)NC2=CC(=O)C(NCCN(C)C)=C(C[C@@H](C)C[C@H](OC)[C@H](O)[C@@H](C)/C=C(/C)[C@@H]1OC(N)=O)C2=O
active: Potency [1] 0.0332 µM | Potency [2] 0.0833 µM | Potency [3] 0.282 µM | Potency [4] 2 µM

CC1=C(C/C=C(\C)CCC[C@H](C)CCC[C@H](C)CCCC(C)C)C(=O)c2ccccc2C1=O
inactive: Potency [1] | Potency [2] | activity (max response) [3] 12.7% | Potency [4]

COc1cc(-c2ccc(=O)[nH]n2)ccc1OC(F)F
inactive: Potency [1] | Potency [2] | activity (max response) [3] -6.02% | Potency [4]

C=CCNC1=C2C[C@@H](C)C[C@H](OC)[C@H](O)[C@@H](C)/C=C(\C)[C@H](OC(N)=O)[C@@H](OC)/C=C\C=C(/C)C(=O)NC(=CC1=O)C2=O
active: Potency [1] 0.59 µM | Potency [2] 1.66 µM | Potency [3] 3.55 µM | Potency [4] 10 µM

CC(C)(C)c1nnc(NS(=O)(=O)c2ccc(N)cc2)s1
inactive: Potency [1] | Potency [2] | activity (max response) [3] -5.75% | Potency [4]

CC1(C(=O)O)CCC2(C)CCC3(C)C(=CC(=O)C4C5(C)CCC(OC6OC(C(=O)O)C(O)C(O)C6OC6OC(C(=O)O)C(O)C(O)C6O)C(C)(C)C5CCC43C)C2C1 (configuration not stated)
inactive: Potency [1] | Potency [2] | activity (max response) [3] 1.77% | Potency [4]

O=C(O)Cc1ccc(-c2ccccc2)cc1
inactive: Potency [1] | Potency [2] | activity (max response) [3] 3.26% | Potency [4]

CCOC(=O)C1=C(C)NC(C)=C(C(=O)OCC)C1c1ccccc1/C=C/C(=O)OC(C)(C)C
active: Potency [1] 9.44 µM | Potency [2] 4.73 µM | Potency [3] 16.4 µM | Potency [4] 6.51 µM

CC(C)Oc1ccc(-c2nn([C@@H](C)c3oc4ccc(F)cc4c(=O)c3-c3cccc(F)c3)c3ncnc(N)c23)cc1F
inactive: activity (max response) [3] 7.73% | Potency [4]
active: Potency [1] 14.8 µM | Potency [2] 11.8 µM

CN=C(NC#N)NCCSCc1csc(N=C(N)N)n1
inactive: Potency [1] | Potency [2] | activity (max response) [3] 7.67% | Potency [4]

NCC1CCC(C(=O)O)CC1 (configuration not stated)
inactive: Potency [1] | Potency [2] | activity (max response) [3] 10.7% | Potency [4]

CCCCOc1cc(C(=O)OCCN(CC)CC)ccc1N
inactive: Potency [1] | Potency [2] | activity (max response) [3] -10.3% | Potency [4]

CC(C)(C)c1ccc(C(=O)CCCN2CCC(OC(c3ccccc3)c3ccccc3)CC2)cc1
active: Potency [1] 13.3 µM | Potency [2] 11.9 µM | Potency [3] 13 µM | Potency [4] 5.8 µM
